Assay results: PubChem BioAssay (NCATS)
Several values for one entry are separate records, joined by “and”; a condition that tells them apart may be missing. Equal values may be shown once. Inconclusive results are not listed. Activity calls are given as the source filed them. The call rests on the fitted dose curve; in most records, active means well fitted curve in the direction sought with a large enough effect; inconclusive means small, poorly fitted or top-dose-only effect, or another doubt; inactive means no such curve, though single readings can be large; an effect the other way counts as inactive or inconclusive. Peptide text beside a SMILES is read from it.

Molecular target: N-terminal Xaa-Pro-Lys N-methyltransferase 1 (Homo sapiens) (UniProt Q9BV86)
Sequence (Q9BV86 whole entry, looked up): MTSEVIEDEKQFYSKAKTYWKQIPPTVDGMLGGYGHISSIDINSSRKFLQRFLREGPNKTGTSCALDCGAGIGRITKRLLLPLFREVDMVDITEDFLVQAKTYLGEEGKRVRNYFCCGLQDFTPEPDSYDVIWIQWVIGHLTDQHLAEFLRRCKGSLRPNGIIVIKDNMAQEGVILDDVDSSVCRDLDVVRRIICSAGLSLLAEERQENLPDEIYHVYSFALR
Test: Confirmatory qHTS for Inhibitors of N-terminal methyltransferase 1 (NTMT1): MTaseGlo Assay (AID 1645874); further: nearly all actives have a fitted effect of over 65% in size;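 on activity change, negative = inhibition: luminescence from SAH made as NTMT1 methylates SPKRIA peptide using SAM; 0% = DMSO control and -100% = no-enzyme control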
Conditions: NTMT1 enzyme, MTase-Glo SAH luminescence; series mostly up to 51.5 µM; activity change, negative = inhibition: at the top concentration
In short: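 Room-temperature NTMT1 reaction, 30 min, with 100 uM SAM and 1 uM SPKRIA substrate; enzyme 125 nM. Read-out: MTase-Glo luminescence, normalized to no-enzyme and DMSO controls.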
Potency means the concentration at half of the fitted maximal effect.

Compound	activity change, negative = inhibition	Potency
S=c1nc[nH]c2nc[nH]c12	-3.25% (inactive)	–
CCCCCCCCOc1ccccc1C(=O)Nc1ccc(C(=O)OCC[N+](C)(CC)CC)cc1	–	47.8 µM (active)
COc1cc(Nc2c(C#N)cnc3cc(OCCCN4CCN(C)CC4)c(OC)cc23)c(Cl)cc1Cl	–	15.8 µM (active)
Cc1cc(O)c2c(c1)C(=O)c1cc(O)cc(O)c1C2=O	–	30.8 µM (active)
O=C(O)c1cccc(-c2noc(-c3ccccc3F)n2)c1	-23.6% [at 100 µM] (inactive)	–
Oc1ccc(-c2nc(-c3ccc(F)cc3)c(-c3ccncc3)[nH]2)cc1	–	39.8 µM (active)

Test system: not listed separately
Test: Primary qHTS for inhibitors of nuclear receptor binding SET domain protein 2 (NSD2) in an isogenic RCH-ACV NSD2 p.E1099K mutant (9B) (AID 1645876); further: nearly all actives have a fitted effect of over 70% in size; on activity change, negative = viability loss: on the % scale 0 is the no-effect control and ±100 the full control effect
Conditions: RCH-ACV NSD2 E1099K (9B) viability, CellTiter-Glo, 72 h; series mostly up to 44.9 µM; activity change, negative = viability loss: at the top concentration

Compound	Potency	activity change, negative = viability loss
S=c1nc[nH]c2nc[nH]c12	944 nM (active) and 2.63 µM (active)	–
CC1=C(C(=O)O)N2C(=O)[C@@H](NC(=O)[C@H](N)C3=CCC=CC3)[C@H]2SC1	–	-43.6% (inactive)
O=C(NCCO[N+](=O)[O-])c1cccnc1	inactive	–
Cc1cccc(CN2CCN(C(c3ccccc3)c3ccc(Cl)cc3)CC2)c1 (stereo not given)	–	-25.4% (inactive)
Nc1nc(N)c(N=O)c(OCC2CCCCC2)n1	7.31 µM (active) and 4.68 µM (active)	–
COc1cc(Nc2c(C#N)cnc3cc(OCCCN4CCN(C)CC4)c(OC)cc23)c(Cl)cc1Cl	596 nM (active) and 1.63 µM (active) and 1.32 µM (active)	–
O=C1c2ccccc2-c2n[nH]c3cccc1c23	11.8 µM (active) and 14.6 µM (active)	–
O=C(NCC1CCCCN1)c1cc(OCC(F)(F)F)ccc1OCC(F)(F)F (stereo not given)	–	1.62% (inactive)
O=C(CCc1ccc(O)cc1)c1c(O)cc(O)cc1O	–	-5.07% (inactive)
COc1cc2nc(N3CCN(C(=O)C4CCCO4)CC3)nc(N)c2cc1OC (stereo not given)	11.9 µM (active)	–
Cc1cc(O)c2c(c1)C(=O)c1cc(O)cc(O)c1C2=O	–	9.44% (inactive)
O=C1CCc2ccc(OCCCCN3CCN(c4cccc(Cl)c4Cl)CC3)cc2N1	–	-21.4% (inactive)
CC(C)Oc1ccc2c(=O)c(-c3ccccc3)coc2c1	inactive	–
CCCOc1ccc2nc(NC(=O)OC)[nH]c2c1	411 nM (active) and 417 nM (active)	–
CCC1=C(C)CN(C(=O)NCCc2ccc(S(=O)(=O)NC(=O)NC3CCC(C)CC3)cc2)C1=O (stereo not given)	–	-14.3% (inactive)
Nc1cccc2c1CN(C1CCC(=O)NC1=O)C2=O (stereo not given)	–	-42.1% (inactive)

Compound	Potency	activity change, negative = viability loss
COCCCOc1ccnc(CS(=O)c2nc3ccccc3[nH]2)c1C (stereo not given)	inactive	–
CC[C@]1(O)C[C@H]2CN(CCc3c([nH]c4ccccc34)[C@@](C(=O)OC)(c3cc4c(cc3OC)N(C=O)[C@H]3[C@@](O)(C(=O)OC)[C@H](OC(C)=O)[C@]5(CC)C=CCN6CC[C@]43[C@@H]65)C2)C1	7.5 nM (active) and 59 nM (active)	–
O=C(NOCC1CC1)c1ccc(F)c(F)c1Nc1ccc(I)cc1Cl	8.41 µM (active) and 23 µM (active)	–
NNc1nncc2ccccc12	inactive	–
O=c1cc(N2CCOCC2)oc2c(-c3ccccc3)cccc12	4.17 µM (active)	–
CC(=O)O[C@H]1C(=O)[C@@]2(C)C([C@H](OC(=O)c3ccccc3)[C@]3(O)C[C@H](OC(=O)[C@H](O)[C@@H](NC(=O)c4ccccc4)c4ccccc4)C(C)=C1C3(C)C)[C@]1(OC(C)=O)CO[C@@H]1C[C@@H]2O (stereo not given in full)	4.5 nM (active) and 5.9 nM (active)	–
Cc1cc(=O)c2c(O)c3c(O)cc(=O)c4c3c3c(cc(O)c1c23)C(C)(C)C=4O	–	-16.1% [at 17.3 µM] (inactive)
CCCS(=O)c1ccc2nc(NC(=O)OC)[nH]c2c1 (stereo not given)	4.22 µM (active) and 8.17 µM (active)	–
Nc1ccn([C@@H]2O[C@H](CO)[C@@H](O)C2O)c(=O)n1 (stereo not given in full)	0.0166 µM (active)	–
O=C(O)c1cccc(-c2noc(-c3ccccc3F)n2)c1	–	-5.09% (inactive)
CCCCN(CCCC)CCC(O)c1cc2c(Cl)cc(Cl)cc2c2cc(C(F)(F)F)ccc12 (stereo not given)	13.3 µM (active)	–
O=c1c(O)c(-c2cc(O)c(O)c(O)c2)oc2cc(O)cc(O)c12	18.6 µM (active)	–
Oc1ccc(-c2nc(-c3ccc(F)cc3)c(-c3ccncc3)[nH]2)cc1	5.25 µM (active)	–
COC(=O)[C@H](Cc1ccccc1)NC(=O)[C@@H](N)CC(=O)O (H-Asp-Phe-OMe)	inactive	–
Cn1c(NCCN(CCO)CCCc2ccc([N+](=O)[O-])cc2)cc(=O)n(C)c1=O	inactive	–

Test system: not listed separately
Test: Primary qHTS for inhibitors of nuclear receptor binding SET domain protein 2 (NSD2) in an RCH-ACV wild type WT cells (2C) (AID 1645877); further: nearly all actives have a fitted effect of over 70% in size; on activity change, negative = cell killing: on the % scale 0 is the no-effect control and ±100 the full control effect
Conditions: RCH-ACV (leukaemia line) NSD2 WT (2C) viability, CellTiter-Glo, 72 h; series mostly up to 44.9 µM; activity change, negative = cell killing: at the top concentration

Compound	Potency	activity change, negative = cell killing	outcome
S=c1nc[nH]c2nc[nH]c12	668 nM (active) and 1.66 µM (active)	–	–
O=C(NCCO[N+](=O)[O-])c1cccnc1	inactive	–	–
Nc1nc(N)c(N=O)c(OCC2CCCCC2)n1	6.51 µM (active)	–	–
COc1cc(Nc2c(C#N)cnc3cc(OCCCN4CCN(C)CC4)c(OC)cc23)c(Cl)cc1Cl	531 nM (active) and 1.63 µM (active) and 1.48 µM (active)	–	–
O=C1c2ccccc2-c2n[nH]c3cccc1c23	13.2 µM (active) and 14.6 µM (active)	–	–
O=C(NCC1CCCCN1)c1cc(OCC(F)(F)F)ccc1OCC(F)(F)F (stereo not given)	–	4.56% (inactive)	–
Cc1cc(O)c2c(c1)C(=O)c1cc(O)cc(O)c1C2=O	–	–	inactive
CC(C)Oc1ccc2c(=O)c(-c3ccccc3)coc2c1	inactive	–	–
CCCOc1ccc2nc(NC(=O)OC)[nH]c2c1	366 nM (active) and 263 nM (active)	–	–
Nc1cccc2c1CN(C1CCC(=O)NC1=O)C2=O (stereo not given)	–	-36% (inactive)	–
COCCCOc1ccnc(CS(=O)c2nc3ccccc3[nH]2)c1C (stereo not given)	–	-0.248% (inactive)	–
CC[C@]1(O)C[C@H]2CN(CCc3c([nH]c4ccccc34)[C@@](C(=O)OC)(c3cc4c(cc3OC)N(C=O)[C@H]3[C@@](O)(C(=O)OC)[C@H](OC(C)=O)[C@]5(CC)C=CCN6CC[C@]43[C@@H]65)C2)C1	6.7 nM (active) and 29.5 nM (active)	–	–
O=C(NOCC1CC1)c1ccc(F)c(F)c1Nc1ccc(I)cc1Cl	6.68 µM (active) and 20.5 µM (active)	–	–
NNc1nncc2ccccc12	–	-6.81% [at 17.3 µM] (inactive)	–
O=c1cc(N2CCOCC2)oc2c(-c3ccccc3)cccc12	2.63 µM (active)	–	–
CC(=O)O[C@H]1C(=O)[C@@]2(C)C([C@H](OC(=O)c3ccccc3)[C@]3(O)C[C@H](OC(=O)[C@H](O)[C@@H](NC(=O)c4ccccc4)c4ccccc4)C(C)=C1C3(C)C)[C@]1(OC(C)=O)CO[C@@H]1C[C@@H]2O (stereo not given in full)	5.1 nM (active) and 5.9 nM (active)	–	–
CCCS(=O)c1ccc2nc(NC(=O)OC)[nH]c2c1 (stereo not given)	2.66 µM (active) and 18.6 µM (active) and 4.09 µM (active)	–	–
Nc1ccn([C@@H]2O[C@H](CO)[C@@H](O)C2O)c(=O)n1 (stereo not given in full)	0.0166 µM (active)	–	–
O=C(O)c1cccc(-c2noc(-c3ccccc3F)n2)c1	–	-0.47% (inactive)	–
CCCCN(CCCC)CCC(O)c1cc2c(Cl)cc(Cl)cc2c2cc(C(F)(F)F)ccc12 (stereo not given)	16.6 µM (active)	–	–
Oc1ccc(-c2nc(-c3ccc(F)cc3)c(-c3ccncc3)[nH]2)cc1	14.8 µM (active)	–	–
COC(=O)[C@H](Cc1ccccc1)NC(=O)[C@@H](N)CC(=O)O (H-Asp-Phe-OMe)	inactive	–	–
Cn1c(NCCN(CCO)CCCc2ccc([N+](=O)[O-])cc2)cc(=O)n(C)c1=O	inactive	–	–
